Screening results: PubChem BioAssay, SRMLSC
Shown are actives, neighbours in structure and some others; about 6.3% of the full set was active somewhere.
PMK inhibit = S. pneumoniae PMK inhibitors, primary screen, biochemical, mevalonate pathway, pilot trial included; purified PMK, PK/LDH-coupled NADH absorbance 340 nm; inhibition, % at 10 µM; 0.49% of 65,000 active;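 active = top-ranked compounds by inhibition in the single 10 µM screen, taking a fixed number of the strongest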;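 also: 0% = full reaction with DMSO carrier and 100% = background rate without enzyme reaction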
DPM-DC inhibit = S. pneumoniae DPM-DC inhibitors, primary screen, biochemical, PK/LDH-coupled NADH fluorescence | diphosphomevalonate decarboxylase (Streptococcus pneumoniae D39) | purified DPM-DC | calls only at 10 µM | 0.49% of 65,000 active | AID 556, 2006;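 active = the 320 compounds with the highest percent inhibition in the single-dose primary screen, excluding strongly autofluorescent ones, cut at about 32% in these data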;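 also: kinetic rate of NADH fluorescence loss reporting ADP formed by the decarboxylase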
A340 absorber = compound light absorbance at 340 nm, profiling panel, artefact control, biochemical, MLSMR library, data from PS, PMK, MK assays | compound absorbance at 340 nm, fold over control | fold change at 10 µM | 65,000 tested, under 10 active | AID 708, 2007;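 active = at 10 µM dose, initial 340 nm absorbance at least 2 fold that of control wells; inactive = change under 2 fold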;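 also: initial absorbance extrapolated from kinetic A340 decline of NADH oxidation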
Autofluor 339 = intrinsic fluorescence of library compounds, ex339/em460 – biochemical, MLSMR library, data from DPM-DC assay, artefact control, profiling panel; compound autofluorescence, ex339/em460 nm, NADH buffer; active compounds read high; 1 = no-compound wells, NADH background; fluorescence fold increase at 10 µM; 5.5% of 65,000 active;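 active = at 10 µM, mean starting fluorescence two-fold or more over control wells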;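 also: signal is the first read of a kinetic run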
NADH coupling = inhibitors of PK/LDH coupling enzymes, profiling panel, artefact control, biochemical, MLSMR library; coupled PK/LDH NADH assays, four targets; IC50, µM (highest dose often 10 µM), without a hit: at the top dose inhibition; 0.02% of 65,000 active;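 active = single-dose screening hits from any of four coupled enzyme assays that gave an IC50 when retested across doses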;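 also: the DPM-DC format reads NADH fluorescence rather than 340 nm absorbance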
Spn MK inh = S. pneumoniae MK inhibitors, primary screen, biochemical, PK/LDH-coupled NADH absorbance; purified MK, PK/LDH-coupled NADH absorbance 340 nm; inhibition, % at 10 µM; mevalonate kinase [Streptococcus pneumoniae D39]; 0.48% of 65,000 active; AID 555, 2006;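 active = ranked among the strongest by inhibition in the single 10 µM screen, a fixed top-ranked set picked for dose follow-up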
* = called active by the depositor; i = inactive; / = not tested or not shown.

SMILES | PMK inhibit | DPM-DC inhibit | A340 absorber | Autofluor 339 | NADH coupling | Spn MK inh
CCN(CC)C(=O)NC1CC2CCCC(C1)N2Cc1ccccc1 (stereo not given) | 27* | i | 0.98 | 1.1 | 11% | 6
COc1ccc2[nH]c(=O)c(CN(CCN3CCCC3)C(=O)Nc3ccccc3Cl)cc2c1 | 4 | i | 1 | 3.2* | 12% | 6
Cc1noc(C)c1COC(=O)CCCc1nc2ccccc2s1 | 9 | i | 1 | 1.1 | 5% | 2
CCOc1ccccc1Oc1coc2cc(O)ccc2c1=O | 16 | / | 1.1 | 4.7* | 8% | 0
CCOC(=O)c1[nH]c2cc(OC)c(OC)cc2c1NC(=O)c1ccc2c(c1)OCO2 | 14 | i | 1.2 | 1.2 | 6% | 3
Cc1cnn(C(=O)c2oc3ccccc3c2C)c1 | 10 | i | 1.1 | 1.1 | 5% | 3
CCCOc1ccc(C2c3c(oc4ccccc4c3=O)C(=O)N2CCN(CC)CC)cc1OC (stereo not given) | 9 | i | 1.1 | 1.1 | 6% | 9
O=C(O)c1ccccc1OCCOc1ccccc1C(=O)O | 1 | i | 1 | 1 | 0% | 0
CCN1CCN(Cc2nc3c(c(=O)n(C)c(=O)n3C)n2Cc2ccc(Cl)cc2Cl)CC1 | 6 | i | 1 | 1 | 2% | 0
COc1ccc(C)cc1NCc1cccc(OC)c1OC | 0 | i | 1 | 1 | 6% | 47*
CN(C)c1ccc(C=NCCC2(O)CCOC(C)(C)C2)cc1 (stereo not given) | 5 | i | 1.1 | 1 | 4% | 7
COC(=O)c1c(N)n(-c2ccc(N3CCOCC3)cc2)c2nc3ccccc3nc12 | 7 | i | 1.1 | 1 | 2% | 0
Nc1ccc(-c2nc3ccccc3[nH]2)cc1 | 0 | / | 1.1 | 2.1* | 3% | 6
Cc1cccc(N(C(=O)CNC(=O)c2ccco2)C(C(=O)NC2CCCC2)c2cccnc2)c1 (stereo not given) | 10 | i | 0.94 | 1.1 | 7% | 11
CCOC(=O)Cc1csc(NC(=O)CSc2ncnc3c2cnn3-c2ccc(OC)cc2)n1 | 12 | i | 0.99 | 2.5* | 9% | 11
CCOC(=O)Cc1c(C)nc2c(-c3ccc(Cl)cc3)c[nH]n2c1=O | 8 | / | 1.1 | 2.1* | 7% | 5
CCCc1nc2oc3c(NCCOCCO)ncnc3c2c2c1COC(C)(C)C2 | 2 | / | 1 | 3.6* | 6% | 9
Nc1ccc(C(=O)OCc2nc3ccccc3[nH]2)cc1 | 16 | i | 1 | 1 | 6% | 0
CCOC(=O)C1CCCCN1Cc1ccc(F)c(Br)c1 (stereo not given) | 0 | i | 1 | 1.1 | 15% | 45*
CCC(=O)N/C(N)=N/c1nc(C)c2cc(OC)ccc2n1 | 1 | / | 1 | 2.1* | 1% | 2
CC1=C(C(=O)OC(C)C)C(c2cccs2)C2=C(CCCC2=O)N1 (stereo not given) | 1 | i | 1.1 | 1.5 | 2% | 4
N#Cc1nn(-c2ccccc2)nc1N1CCCCC1 | 12 | / | 1 | 5* | 6% | 0
Fc1ccc(-c2cc3nc(-c4ccccc4)cc(N4CCN(CCN5CCOCC5)CC4)n3n2)cc1 | 19 | / | 1 | 3.7* | 10% | 1
O=C(CSc1nnc(-c2ccc(OC(F)F)cc2)o1)N1CCOCC1 | 8 | i | 1 | 1.1 | 3% | 1
Cc1cc(N2CCN(C3CCCC3)CC2)n2c(nc3ccccc32)c1C#N | 8 | / | 1 | 2.5* | 2% | 9
SMILES | PMK inhibit | DPM-DC inhibit | A340 absorber | Autofluor 339 | NADH coupling | Spn MK inh
Cc1cc(NCCCN2CCOCC2)n2c(nc3ccccc32)c1C#N | 8 | / | 1 | 5* | 15% | 22
N#Cc1ccccc1OCC(=O)Nc1c(C(=O)C2CC2)oc2ccccc12 | 17 | i | 1 | 2.6* | 10% | 0
CCc1ccccc1NC(=O)COC(=O)C1CC(=O)N(c2ccc(F)cc2)C1 (stereo not given) | 5 | i | 1 | 1.1 | 3% | 3
Cc1cccc(NC(=O)CCCCCN2C(=O)c3ccccc3C2=O)n1 | 11 | i | 1 | 1.1 | 2% | 3
O=c1[nH]c2cc3c(cc2cc1C(c1nnnn1C1CCCCC1)N1CCSCC1)OCCO3 (stereo not given) | 17 | i | 1 | 2.4* | 3% | 0
CN(C)S(=O)(=O)c1cccc(C(=O)N2CCc3ccccc32)c1 | 3 | i | 1 | 1.1 | 3% | 5
COc1ccc(-n2nc(C(=O)NCc3ccco3)c3c4ccccc4n(C)c3c2=O)cc1 | 8 | / | 1.1 | 4.8* | 4% | 0
COc1ccc(N=c2oc3cc(O)ccc3cc2C(=O)NCC2CCCO2)cc1 (stereo not given) | 14 | i | 1 | 2.9* | 18% | 14
c1ccc(-c2nc3cc(Oc4ccc5oc(-c6ccccn6)nc5c4)ccc3o2)nc1 | 10 | i | 1 | 1.8 | 4% | 1
COc1ccc(N2CCN(C(=O)c3cc4c(-c5ccc(Cl)cc5)nn(C)c4s3)CC2)cc1 | 3 | i | 1.1 | 1.6 | 4% | 2
CC1(C)CC(=O)C=C(NC2CCS(=O)(=O)C2)C1 (stereo not given) | 0 | i | 0.98 | 1 | 2% | 10
O=C(NCc1cccnc1)c1cnc2sccn2c1=O | 0 | / | 1.2 | 2.2* | 1% | 2
COc1ccc(N2CCN(Cc3cc(=O)oc4cc5c(cc34)CCCC5)CC2)cc1 | 8 | i | 1 | 1.1 | 5% | 6
COc1cccc(C(=O)Nc2ccc(-c3nc4ccccc4o3)c(O)c2)c1 | 12 | / | 1.2 | 2.1* | 8% | 4
O=C(Cc1ccccc1)Nc1ccc2oc(-c3ccncc3)nc2c1 | 2 | / | 1.1 | 3.9* | 5% | 8
CCS(=O)(=O)N1CCC(C(=O)NCCN2CCN(Cc3ccccc3)CC2)CC1 | 12 | i | 0.98 | 1.1 | 6% | 7
CC(C)(C)NC(=O)CSc1ncnc2c1nnn2Cc1ccccc1Cl | 40* | i | 1 | 1.1 | 13% | 0
CCOC(=O)c1ccc(N2CC(O)=C(c3nc4ccccc4c(=O)[nH]3)C2=N)cc1 | 1 | / | 1.1 | 2.4* | 3% | 4
COC(=O)Cn1cnc2c(nnn2-c2cccc(Cl)c2)c1=O | 5 | i | 1 | 1 | 2% | 0
O=C(NCc1ccccc1)N(Cc1cc2cc3c(cc2[nH]c1=O)OCCO3)CC1CCCO1 (stereo not given) | 4 | / | 1.1 | 3.7* | 3% | 2
Cc1oc(-c2ccccc2F)nc1CN1CCC(C(=O)NCCC2=CCCCC2)CC1 | 10 | i | 1.1 | 0.94 | 4% | 0
c1ccc2nc(N3CCOCC3)c(N3CCOCC3)nc2c1 | 5 | i | 1.1 | 1.1 | 7% | 16
C=CCn1c(NC(=O)c2ccccc2)c(C#N)c2nc3ccccc3nc21 | 16 | / | 1.1 | 2.1* | 15% | 14
